Screening data from PubChem BioAssay.
Hits are enriched below; roughly 2.1% of the tested compounds scored in any of these assays.
FUS yeast rescue – qHTS for Suppressors of FUS Proteinopathy: Primary screen using FUS-linked yeast assay; 390,000 compounds, 0.24% hits; Potency, µM (top dose mostly 76.6 µM), hits mostly activators; S. cerevisiae FUS-expressing, growth rescue, OD600, 24 h; AID 1347120, 2019;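 also: plate controls were DMSO vehicle for no effect and reference control for full effect; nearly all actives have a fitted effect of over 55% in size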
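Quantitative HTS measuring growth restoration of FUS-toxic yeast. Galactose-induced cells (OD 0.005) were exposed 24hr at 30C to compounds at several concentrations, then absorbance at 600 nm was recorded.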
Abeta rescue – qHTS for compounds that reverse cellular toxicity of Amyloid beta (A-beta) peptide in yeast: Primary Screen | yeast expressing A-beta42, growth rescue, OD600, 48 h; response scale: 0% DMSO, 100% iron-clioquinol control | Potency, µM (titrated, usually from 46.1 µM), actives largely listed as activators | 410,000 compounds, 0.063% hits | AID 1347071, 2019; also: nearly all actives have a fitted effect of over 55% in size
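Growth rescue measured by 600 nm absorbance after 48 h yeast culture at 30 C with compound. Values normalized between DMSO and an equimolar ferric chloride plus clioquinol control.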
TDP-43 yeast inh – qHTS of TDP-43 Inhibitors; 410,000 compounds, 1.8% hits; TDP-43 expressing yeast growth rescue, BacTiter-Glo, 24 h; AID 652104, 2013; Potency, µM (top dose mostly 46.1 µM), inactives show top-dose growth rescue (activation), usual class: activators; also: % of control where 0% means no effect; nearly all actives have a fitted effect of over 50% in size
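Readout is BacTiter-Glo luminescence of cell growth, so inhibitors register as activators. TDP-43-expressing yeast at OD600=0.02 in galactose medium, after raffinose pregrowth to mid-log, were incubated with compound for 24 hr at 30 deg C.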
aSyn rescue – qHTS of alpha-syn Inhibitors. Yeast expressing alpha-synuclein, growth rescue, BacTiter-Glo, 24 h. Potency, µM (doses to about 46.1 µM), for the others: at the highest dose growth rescue (activation), hits mostly activators. 370,000 compounds, 0.14% hits; also: % of control where 0% means no effect; nearly all actives have a fitted effect of over 65% in size
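Galactose-induced alpha-syn yeast (OD600=0.02, raffinose-pregrown) + pinned cpd, 24 hr, 30 deg C; growth by BacTiter-Glo luminescence. Growth restoration scores as activation.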
* marks the source's active call; other numbers are inactive results; i = inactive; ? = inconclusive; nt = not tested or not shown. Calls follow the shape of the dose curve; as a rule, active = well fitted curve in the direction sought with a large enough effect; inconclusive = small, poorly fitted or top-dose-only effect, or another doubt; inactive = no such curve, though single readings can be large; an effect the other way counts as inactive or inconclusive. Potency is read from the fitted curve at half-maximal effect.

SMILES	FUS yeast rescue	Abeta rescue	TDP-43 yeast inh	aSyn rescue
CCOc1ccc(-c2nnc3ccc(SC(C)C)nn23)cc1	i	i	16µM*	-7%
C#CCOCCOCCOCCNc1nc(N2CCN(C(=O)CCCCCCCCCCNC(=O)[C@H](CO)n3cc(CCCSC)nn3)CC2)nc(N2CCN(C(=O)CCCCCCCCCCNC(=O)[C@H](CCCN=C(N)N)n3cc(C[C@@H](C)CC)nn3)CC2)n1	8.9µM*	i	-8%	-32%
c1ccc(Cn2ccc3ccc(-c4ccc5ccn(Cc6cccc(-c7cccs7)c6)c5c4)cc32)cc1	i	nt	nt	nt
O=C(NCc1cccc(C(F)(F)F)c1)O[C@H]1CC[C@@]23CCCN2C(=O)CCC[C@H]3C1	i	nt	nt	nt
COc1ccc(-c2nc3ccccn3c2Nc2ccccc2C)cc1	nt	nt	nt	-12%
N/C(=N\OC(=O)c1ccc(Br)o1)c1ccccn1	i	i	14µM*	0%
COc1ccc(-c2csc(NC(=O)C3COc4ccccc4O3)n2)cc1OC (stereo unspecified)	i	i	35µM*	-21%
CCc1ccc(N=c2c([N+](=O)[O-])nn(-c3ccc4c(c3)OCCO4)n2O)cc1	i	?	20µM*	0%
Cc1ccc(-n2c(SCc3cccc(F)c3)nc3ccccc3c2=O)cc1	i	nt	nt	nt
Cc1cccc(Oc2cnn(C(C)(C)C)c(=O)c2Cl)c1	i	i	10µM*	10%
Cn1cc(-c2coc3c(C(=O)Nc4ccccc4)cccc23)cn1	i	i	-3%	?
CN(c1ccccc1C(=O)Nc1cccc(Br)c1)S(=O)(=O)c1ccccc1	i	i	28µM*	10%
Cc1ccc2nc(-c3ccco3)c(CC(C)(C)C)n2c1	i	i	11µM*	37%
S=c1[nH]nc(-c2cnccn2)n1-c1ccccc1	i	i	7%	3%
O=C1[C@@H](CCc2ccccc2)[C@@H]2c3ccccc3C=NN2[C@@H]2c3ccccc3C=NN12	i	nt	nt	nt
CC1=CC2=NC(=O)/C(=C\c3cccn3CCOc3ccccc3C)C(=N)N2O1	?	?	20µM*	12%
COCc1cc(S(=O)c2ccc(Cl)cc2)nc(C)n1 (stereo unspecified)	i	i	15%	-17%
S=c1[nH]nc(-c2cc3c(s2)-c2ccccc2CC3)o1	i	i	14µM*	-7%
COc1ccc2c(c1)CCCN2C(=O)C1CCCN(S(=O)(=O)c2ccccc2)C1 (stereo unspecified)	i	nt	nt	nt
O=C(/C=C/c1ccc(F)cc1)N1CCCc2ccccc21	i	i	18µM*	3%
COc1ccc(C)cc1S(=O)(=O)Nc1ccc(F)c(Cl)c1	i	i	18µM*	4%
O=C(C[C@H]1C/C=C\C[C@H](Cc2ccc(F)cc2)C(=O)O[C@@H](c2ccccc2)CNC1=O)N[C@H](CO)Cc1ccccc1	28µM*	i	10%	1%
c1ccc2nccnc2c1	nt	nt	nt	-14%
CCN1CCOC(=O)C1CC(=O)Nc1cccc(OC)c1 (stereo unspecified)	i	i	?	nt
O=C(COC(=O)c1ccc2ncsc2c1)Nc1cc(Cl)ccc1F	i	i	14µM*	-3%
SMILES	FUS yeast rescue	Abeta rescue	TDP-43 yeast inh	aSyn rescue
O=C(NCC1CCCO1)c1ccc(COc2ccccc2Br)cc1 (stereo unspecified)	i	i	13µM*	-9%
Cc1cccn2c(=O)c3cc(C(=O)N4CCCCC4)sc3nc12	i	i	11µM*	-1%
CCOC(=O)C1C[C@@H](O)C=CC1=O (stereo partly specified)	i	nt	nt	nt
O=C(CS(=O)(=O)c1nc(-c2ccc(Cl)cc2)cn1-c1ccccc1)Nc1ccc(F)cc1F	?	i	14µM*	nt
CCOC(=O)[C@@H]1[C@H]2COc3ccc(Br)cc3[C@H]2N2C(=O)N(c3ccc(C)cc3)C(=O)[C@]12C	22µM*	i	27%	1%
CCOc1ccccc1NC(=O)CSc1ncc(S(=O)(=O)c2ccc(C)c(C)c2)c(N)n1	32µM*	i	17%	nt
CC(=O)c1ccc(Sc2nnnn2-c2ccccc2)c([N+](=O)[O-])c1	i	i	20µM*	-19%
N#CCc1ccc(OC[C@@H](O)CN2CCC(C(O)(c3ccccc3)c3ccccc3)CC2)cc1	i	nt	nt	nt
CCNc1nc(NCC)nc(OCCOC(=O)c2ccccc2)n1	i	i	?	-2%
Cc1ccc2nc(SCC(=O)Nc3ccc(Cl)cc3)nc(=O)n2c1	i	i	25%	1%
Nc1c(Cl)ncnc1N/N=C/c1ccc2ccccc2n1	i	i	?	6.3µM*
Cc1ccc2c(c1)-c1c(c(C(=O)N3CCN(c4cc(C)ccc4C)CC3)nn1C)CS2	?	i	5%	nt
COC(=O)[C@]12C[C@H](CC(=O)NCCCN3CCCC3=O)C(=O)N(Cc3ccco3)C1=C[C@H](C1CCCC1)O[C@@H]2C	i	nt	nt	nt
CNC(=S)N1N=C(c2cccs2)CC1c1ccc(F)cc1 (stereo unspecified)	i	i	10µM*	10%
O=C(CCCC1=NS(=O)(=O)c2ccccc2N1)N1CCN(c2ccccc2Cl)CC1	i	nt	nt	nt
COc1ccc2[nH]c(C(=O)N3CCN(c4ccccc4F)CC3)c(C)c2c1	i	i	16µM*	1%
C[C@H]1[C@@H](C(=O)N2CCCC2)CC(=O)/C(=N/OCc2ccccc2)C[C@@H]1c1ccccc1	i	nt	nt	nt
CCNC(=S)Nc1ccc2c(c1)c(=O)n(C)n2-c1ccc(C(C)(C)C)cc1	32µM*	i	15%	-3%
Cc1ccc(C(C)C)c(OCC(=O)Nn2c(C)nc3ccccc3c2=O)c1	i	i	14µM*	5%
CCOC(=O)C1=CCN(S(=O)(=O)c2ccc(F)cc2)C1c1ccc(Br)cc1 (stereo unspecified)	i	i	35µM*	24%
CCc1ccc(NC(=O)Cn2cnc3sc(C)c(S(=O)(=O)N4CCN(c5ccccc5OC)CC4)c3c2=O)cc1	i	i	5%	nt
COc1ccc(Cl)cc1-c1cc(C(=O)NCC2CCCCC2)[nH]n1	i	i	?	-1%
CCCNC(=O)N(C)C[C@H]1Oc2cc(Br)ccc2S(=O)(=O)N([C@@H](C)CO)C[C@@H]1C	i	i	21%	1%
COc1ccc(S(=O)(=O)N2CCC(c3nc4ccccc4o3)CC2)c(OC)c1	i	nt	nt	nt
COc1ccccc1CNS(=O)(=O)c1ccc(Cl)s1	i	i	13µM*	16%
SMILES	FUS yeast rescue	Abeta rescue	TDP-43 yeast inh	aSyn rescue
CCCN(C(=O)c1ccco1)c1nnc(-c2ccccc2C)s1	i	i	13µM*	-18%
CCn1c(SCc2ccc(C)cc2)nnc1-c1cnccn1	i	i	11µM*	2%
COC(=O)C1CN(Cc2ccccc2)CCS(=O)(=O)N1Cc1cn(Cc2ccc(F)cc2)nn1 (stereo unspecified)	i	nt	nt	nt
Cc1ccc(C(=O)CCNc2ccc(F)c(Cl)c2)o1	i	i	10µM*	-9%
O=C(CCSCc1ccccc1F)N1CCN(c2ccc(F)cc2)CC1	i	i	11µM*	nt
O=C(Nc1ccc2c(c1)OCCO2)C1C(c2ccccc2)=Nc2ccccc2N1C(=O)c1cccnc1 (stereo unspecified)	7.9µM*	i	-20%	-2%
Cc1ccc(CN2CCCCC(NC(=O)c3ccc4ccccc4c3)C2=O)cc1 (stereo unspecified)	i	nt	nt	nt
